Experimental data from PubChem BioAssay (Tox21).
Records with an inconclusive call do not appear. Calls of active or inactive are those of the source. Unless noted, the call rests on the fitted dose curve; in most records, active means well fitted curve in the direction sought with a large enough effect in the repeat runs; inconclusive means weak or mixed curves; inactive means no such curve, though single readings can be large; an effect the other way counts as inactive or inconclusive.

Experiments:
[1] = A CellTox Green Cytotoxicity Assay to monitor cytotoxicity in HEK293 cells - 32 hour (AID 1224881); further: nearly all actives have a fitted effect of over 40% in size
Outline: (§1)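 Cytotoxicity was tracked continuously in HEK293 cells by a DNA-binding dye excluded from viable cells. Compounds were transferred in DMSO 5 h after seeding; fluorescence was recorded at intervals up to 40 h.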

[2] = A CellTox Green Cytotoxicity Assay to monitor cytotoxicity in HepG2 cells - 0 hour (AID 1224882); further: nearly all actives have a fitted effect of over 35% in size
Outline: (§2)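 Real-time, homogeneous cytotoxicity readout: dead-cell DNA staining by CellTox Green in HepG2 monolayers, fluorescence measured at timed intervals up to 40 h of continuous compound exposure.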

[3] = A CellTox Green Cytotoxicity Assay to monitor cytotoxicity in HepG2 cells - 32 hour (AID 1224883); further: nearly all actives have a fitted effect of over 50% in size
Outline: as §2

[4] = A CellTox Green Cytotoxicity Assay to monitor cytotoxicity in HEK293 cells - 8 hour (AID 1224884); further: nearly all actives have a fitted effect of over 35% in size
Outline: as §1

[5] = qHTS RealTime-Glo MT Cell Viability Assay in HepG2 cells - 16 hour (AID 1224885); further: nearly all actives have a fitted effect of over 50% in size
Outline: (§3)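 Viability was tracked continuously by NanoLuc luminescence from prosubstrate reduced by living HepG2 cells, at successive time points over 40 h of compound exposure. Cells with reagent were preincubated 5 h at 37 °C before compound addition.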

[6] = qHTS RealTime-Glo MT Cell Viability Assay in HEK293 cells - 24 hour (AID 1224886); further: top concentration of the series differs between compounds; nearly all actives have a fitted effect of over 50% in size
Outline: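 Viability tracked continuously by luminescence as live cells reduce a prosubstrate for NanoLuc; HEK293 cells preincubated 5 h, compound-treated at 37 C, and read at 0, 8, 16, 24, 32 and 40 h.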

[7] = qHTS RealTime-Glo MT Cell Viability Assay in HEK293 cells - 8 hour (AID 1224887); further: top concentration of the series differs between compounds; nearly all actives have a fitted effect of over 50% in size
Outline: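 Nonlytic bioluminescent viability monitoring. HEK293 at 600 cells/well with reagent; 5 h settle; compound transfer by pintool; plates held at 37 C and read at set time points.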

[8] = A CellTox Green Cytotoxicity Assay to monitor cytotoxicity in HEK293 cells - 16 hour (AID 1224888); further: nearly all actives have a fitted effect of over 35% in size
Outline: as §1

[9] = qHTS RealTime-Glo MT Cell Viability Assay in HepG2 cells - 0 hour (AID 1224889); further: nearly all actives have a fitted effect of over 50% in size
Outline: as §3

[10] = A CellTox Green Cytotoxicity Assay to monitor cytotoxicity in HepG2 cells - 8 hour (AID 1224890); further: nearly all actives have a fitted effect of over 45% in size
Outline: as §2

[11] = qHTS assay to identify small molecule antagonists of the estrogen receptor alpha (ER-alpha) signaling pathway using the BG1 cell line in the presence of 0.1 nM 17-beta-estradiol - cell viability counter screen (AID 1259241); further: nearly all actives have a fitted effect of over 40% in size
Outline: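 In this screen, hormone-deprived VM7Luc4E2 cells were seeded at 4,000 per well, dosed with compound and 0.1 nM estradiol final, and incubated 22 hr at 37C and 5% CO2; fluorogenic live-cell protease signal reported viability.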

[12] = qHTS assay to identify small molecule antagonists of the androgen receptor (AR) signaling pathway using the MDA cell line in the presence of 0.5 nM R1881 - cell viability counter screen (AID 1259242); further: nearly all actives have a fitted effect of over 45% in size
Outline: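 Cytotoxicity toward MDA-kb2 cells is measured by CellTiter-Fluor live-cell protease fluorescence after 16 hr compound exposure at 37C in the presence of 0.5 nM R1881 stimulator.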

[13] = molecular target: Androgen receptor (Homo sapiens) (UniProt P10275); test: qHTS assay to identify small molecule antagonists of the androgen receptor (AR) signaling pathway using the MDA cell line in the presence of 0.5 nM R1881 (AID 1259243); further: nearly all actives have a fitted effect of over 50% in size
Sequence of Androgen receptor (Homo sapiens) (P10275 whole entry, looked up): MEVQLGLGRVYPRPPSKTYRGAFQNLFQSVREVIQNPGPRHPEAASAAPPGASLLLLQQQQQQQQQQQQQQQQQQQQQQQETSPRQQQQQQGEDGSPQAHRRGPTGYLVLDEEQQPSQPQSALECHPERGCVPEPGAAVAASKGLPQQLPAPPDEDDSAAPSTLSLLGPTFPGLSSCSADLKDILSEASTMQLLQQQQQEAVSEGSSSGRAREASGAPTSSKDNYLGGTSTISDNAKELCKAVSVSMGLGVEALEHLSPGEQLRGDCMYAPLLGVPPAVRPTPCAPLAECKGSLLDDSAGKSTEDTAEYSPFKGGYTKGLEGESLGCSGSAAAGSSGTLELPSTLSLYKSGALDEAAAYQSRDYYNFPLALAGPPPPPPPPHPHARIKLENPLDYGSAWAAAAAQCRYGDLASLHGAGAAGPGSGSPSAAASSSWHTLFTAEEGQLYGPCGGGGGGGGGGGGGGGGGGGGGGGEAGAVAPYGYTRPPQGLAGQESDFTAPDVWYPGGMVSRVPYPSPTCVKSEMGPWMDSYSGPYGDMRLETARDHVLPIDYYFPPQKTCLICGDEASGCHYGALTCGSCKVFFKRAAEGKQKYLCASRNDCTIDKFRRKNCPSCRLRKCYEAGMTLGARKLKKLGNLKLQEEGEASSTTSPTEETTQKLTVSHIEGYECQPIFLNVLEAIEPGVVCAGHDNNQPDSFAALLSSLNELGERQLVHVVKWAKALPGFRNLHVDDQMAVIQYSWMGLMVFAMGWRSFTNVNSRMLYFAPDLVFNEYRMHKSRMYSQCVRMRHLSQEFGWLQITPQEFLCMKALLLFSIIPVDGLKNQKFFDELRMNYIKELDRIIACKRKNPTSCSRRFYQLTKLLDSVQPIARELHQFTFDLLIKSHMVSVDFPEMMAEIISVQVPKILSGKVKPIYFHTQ
Outline: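 Steps: seed MDA-kb2 cells, incubate 5 hr at 37C; pin-transfer compounds in DMSO; add R1881 to 0.5 nM final; incubate 16 hr; add ONE-Glo, wait 30 min at room temperature; read luminescence.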

[14] = molecular target: Estrogen receptor (Homo sapiens) (UniProt P03372); test: qHTS assay to identify small molecule antagonists of the estrogen receptor alpha (ER-alpha) signaling pathway using the BG1 cell line in the presence of 0.1 nM 17-beta-estradiol (AID 1259244); further: nearly all actives have a fitted effect of over 50% in size
Sequence of Estrogen receptor (Homo sapiens) (P03372 whole entry, looked up): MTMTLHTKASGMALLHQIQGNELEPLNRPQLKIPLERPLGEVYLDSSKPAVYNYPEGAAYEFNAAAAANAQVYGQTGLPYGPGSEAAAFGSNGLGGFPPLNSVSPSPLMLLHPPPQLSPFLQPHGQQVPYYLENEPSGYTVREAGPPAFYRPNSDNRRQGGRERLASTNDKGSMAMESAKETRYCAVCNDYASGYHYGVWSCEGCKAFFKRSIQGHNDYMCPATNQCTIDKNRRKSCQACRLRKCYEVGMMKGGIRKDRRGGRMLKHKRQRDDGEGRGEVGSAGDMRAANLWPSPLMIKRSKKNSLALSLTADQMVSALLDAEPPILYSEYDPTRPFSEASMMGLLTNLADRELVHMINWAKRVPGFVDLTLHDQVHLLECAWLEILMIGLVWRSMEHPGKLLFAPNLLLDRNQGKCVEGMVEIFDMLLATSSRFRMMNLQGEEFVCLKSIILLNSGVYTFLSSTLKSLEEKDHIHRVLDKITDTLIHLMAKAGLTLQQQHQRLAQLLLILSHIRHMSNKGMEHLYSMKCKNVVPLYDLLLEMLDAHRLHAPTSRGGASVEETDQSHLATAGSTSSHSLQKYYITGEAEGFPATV
Outline: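 After 5 days in hormone-depleted medium (charcoal-stripped serum, no phenol red), VM7Luc4E2 cells were seeded, incubated 24 h, then co-treated with compound and 0.1 nM (final) estradiol for 22 h before luminescence detection.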

[15] = qHTS assay to identify small molecule HDAC inhibitors (AID 1259364); further: top concentration of the series differs between compounds; nearly all actives have a fitted effect of over 45% in size
Outline: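 Homogeneous cell-based luminescent assay of endogenous class I/II HDAC activity; HCT-116 cells, 2 h compound exposure, 30 min HDAC-Glo development at RT.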

[16] = qHTS assay to identify small molecule HDAC inhibitors - cell viability counter screen (AID 1259365)
Outline: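 Measured quantity is CellTiter-Glo luminescence from wild-type HCT-116 cells after compound incubation of 2hr at 37C, 5% CO2; reagent developed 30min at room temperature.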

[17] = qHTS assay to identify small molecule agonists of the sonic hedgehog signaling (Shh) pathway - cell viability counter screen (AID 1259366); further: nearly all actives have a fitted effect of over 50% in size
Outline: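 In quantitative high-throughput format, 3T3 Gli1-Luc cells were exposed to compounds for 24hr and multiplexed for viability using CellTiter-Fluor, incubated 1hr at 37C before the fluorescence read.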

[18] = qHTS assay to identify small molecule antagonists of the sonic hedgehog signaling (Shh) pathway - cell viability counter screen (AID 1259367); further: nearly all actives have a fitted effect of over 55% in size
Outline: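 Using CellTiter-Fluor, viability of Gli1-Luc reporter 3T3 cells is read by fluorescence in the wells used for the Shh luciferase assay. Treatment lasts 23 hr with conditioned medium, then reagent 1 hr at 37C.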

[19] = qHTS assay to identify small molecule agonists of the sonic hedgehog signaling (Shh) pathway (AID 1259368; calls by dose curve;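 further: NIH/3T3-derived 3T3Gli1-Luc cells carrying a stable Gli1-driven firefly luciferase reporter; series mostly up to about 92 µM; nearly all actives have a fitted effect of over 15% in size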)
Outline: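 Steps: seed 3T3 Gli1-Luc cells, incubate 4 hr at 37 C, pin-transfer compounds in DMSO alongside a positive control, incubate 24 hr, add luciferase detection reagent, wait 30 min at room temperature, read luminescence.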

[20] = qHTS assay to identify small molecule phospholipidosis (PLD) inducers (AID 1259344; active means well fitted curve in the direction sought with a large enough effect; an effect the other way counts as inactive or inconclusive)
Outline: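 Fluorescent phospholipid staining (LipidTOX Red) measured by automated microscopy in fixed HepG2 cells after 24 h treatment; nuclei counterstained with Hoechst 33342; amiodarone as reference inducer.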

Measured: Potency

O=CC1CC=CCC1 (configuration not stated)
not listed: [20]
inactive: all other assays above

Cc1cccc(C)c1NC(=O)CN(CC(=O)O)CC(=O)O
not listed: [13] | [14]
inactive: all other assays above

C[N+](C)(C)CCOC(=O)CCC(=O)OCC[N+](C)(C)C
not listed: [13]
inactive: all other assays above

Cc1ccccc1S(=O)(=O)O
not listed: [13] | [14] | [20]
inactive: all other assays above

CC1=CC=C(C(C)C)CC1
not listed: [13] | [16] | [20]
inactive: all other assays above

Nc1ncn([C@H]2C[C@H](O)[C@@H](CO)O2)c(=O)n1
not listed: [13] | [14]
inactive: all other assays above

CCOC(=O)c1cccnc1
not listed: [13]
inactive: all other assays above
